# D1 allo mod: D1 CRE-luciferase signal change, two-sided – cell-based, HEK293 D1, dopamine EC30, D1 allosteric modulator project, primary screen; D(1A) dopamine receptor (Homo sapiens), P21728; dopamine EC30 potentiation; actives deviate in either direction; B-score at 10 µM; hit rate 5.9% among 58,000; AID 641, 2007;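 active = luminescence count or its row- and column-corrected plate score outside the 99.7% band of the plate's sample wells, on either side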
# Target sequence (P21728 whole entry, looked up): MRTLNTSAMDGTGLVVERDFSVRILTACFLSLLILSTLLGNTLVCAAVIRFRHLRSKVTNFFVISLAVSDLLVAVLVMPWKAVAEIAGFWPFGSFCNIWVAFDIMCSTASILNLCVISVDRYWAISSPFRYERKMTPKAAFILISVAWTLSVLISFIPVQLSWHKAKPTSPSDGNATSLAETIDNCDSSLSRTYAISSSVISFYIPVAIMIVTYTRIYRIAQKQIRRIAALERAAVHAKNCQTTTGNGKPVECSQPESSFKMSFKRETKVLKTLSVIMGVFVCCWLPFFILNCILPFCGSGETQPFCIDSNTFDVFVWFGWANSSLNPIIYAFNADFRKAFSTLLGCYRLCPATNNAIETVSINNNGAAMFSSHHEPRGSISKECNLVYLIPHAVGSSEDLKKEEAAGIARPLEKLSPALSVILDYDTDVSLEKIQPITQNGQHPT
# mHtt clearance: clearance of mutant huntingtin inclusions, primary screen, imaging, HeLa Exon1htt(103Q)mCFP, confocal imaging. aggregate imaging; zero = plate's median compound well. inhibition, % at 1.5 µM. hit rate 0.42% among 47,000;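 active = inhibition of aggregate fluorescence above about 70%, also judged a hit by eye on the cell image, limit read from the data, passing the limit was not always enough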;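 also: cells exposed to compound for three days before fixation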
# M1 ag: M1 muscarinic receptor agonists, primary screen, CHO-M1 cells, Fluo-4 calcium, agonist mode; Muscarinic acetylcholine receptor M1; Fluo-4 calcium fluorescence; stronger effect = higher value; B-score at 10 µM; hit rate 3% among 64,000;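 active = fluorescence rise, raw or as B-score row- and column-corrected plate score, outside the 99.7% band of its plate's samples, either direction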
# M1 antagonist: antagonists of rat M1 muscarinic receptor; CHO-M1 cells, Fluo-4 calcium, ACh EC80 antagonist mode; stronger effect = lower value; hit rate 3.4% among 64,000; B-score at 10 µM;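 active = calcium fluorescence response, raw or row-and-column corrected B-score, differing from the plate sample mean either way at a set confidence level, mostly lower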
# D1 mod confirm: D1 receptor positive allosteric modulators, retest, confirmation, cell-based, HEK293 D1, CRE-luciferase, duplicate; hit rate 88% among 2,200; shares compounds with D1 allo mod; dopamine EC30 potentiation; stronger effect = higher value; luminescence at 10 µM;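 active = luminescence in either of two replicates above the same-plate mean plus 3 SD of the low-dose dopamine control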
# D1 ag no DA: D1 receptor agonism without dopamine, confirmation, mechanism study for D1 allosteric modulator project, cell-based, HEK293 D1, CRE-luciferase, secondary assay 1. hit rate 0.8% among 1,900. luminescence at 10 µM. AID 646, 2007. shares compounds with D1 allo mod. luminescence, no dopamine; stronger effect = higher value; in the data active = luminescence above about 3900
# Isoprot counter: counter-screen for D1 modulators: isoproterenol response in HEK293 cells; HEK293 D1 CRE-luciferase, isoproterenol EC30 counter-screen; stronger effect = higher value; luminescence at 10 µM; shares compounds with D1 allo mod; hit rate 63% among 2,200;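 active = luminescence in either replicate above plate mean of wells with a partly effective reference agonist dose plus 3 SD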;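 also: isoproterenol raises cAMP through native beta-adrenoceptor Gs so signal bypasses D1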
# Starred values were filed as active, the others as inactive; x = no result given. The list is not random: actives were taken first. Their share in the collection is about 9.1%.
SMILES,D1 allo mod,mHtt clearance,M1 ag,M1 antagonist,D1 mod confirm,D1 ag no DA,Isoprot counter
COc1ccc(-c2cnc(SCC(=O)Nc3nc(C(C)(C)C)cs3)n2Cc2ccco2)cc1,x,34,x,x,x,x,x
COc1ccc(S(=O)(=O)N2CCc3ccccc32)cc1C(=O)OCc1c(C)noc1C,x,x,0.72,-0.019,x,x,x
CC1CCCN(c2nc3c(c(=O)[nH]c(=O)n3C)n2Cc2ccccc2Cl)C1 (configuration not stated),4.5*,x,1.1,0.089,12012*,x,3184*
Cc1ccc(-c2noc(CCC(=O)Nc3ccc4c(c3)OCO4)n2)cc1,0.005,x,-0.8,0.85,x,x,x
C=CCN1CN(S(=O)(=O)c2cccs2)c2nc3ccccc3nc21,6*,x,-0.68,0.04,14144*,1432,3188*
CCOC(=O)C1=C(CC)Nc2ccccc2N=C1NC(=O)c1cc(S(=O)(=O)N(C)C)ccc1Cl,x,16,x,x,x,x,x
Cc1ccc(-n2ncc3c(=O)[nH]c(SC(C)C)nc32)cc1,17*,x,-1.2,0.055,12920*,1492,3760*
CC(Sc1nc2ccccc2s1)C(=O)N1CCOCC1 (configuration not stated),0.0028,63,x,x,x,x,x
O=c1[nH]c2cc3c(cc2cc1C(c1nnnn1C1CCCC1)N1CCSCC1)OCCO3 (configuration not stated),6.9*,34,-2.6,0.5,10448*,1784,2992
C=CCOc1nc(N2CCCC2)nc(N2CCCC2)n1,24*,23,0.053,0.19,26540*,1648,4776*
Cc1cc(C)n(-c2nc3ccccc3c(=O)n2OC2CCCCC2)n1,0.057,7,0.68,-0.21,x,x,x
COc1ccc(CNC(=O)c2c(O)c3cccc4c3n(c2=O)CCC4)cc1OC,6.2*,x,1.3,0.85,10888*,1696,3828*
CCOC(=O)c1sc(NC(=O)c2ccc(S(=O)(=O)N3CCOCC3)cc2)cc1C,0.78,21,0.24,0.47,x,x,x
CCCn1c(=O)c(C(=O)NCc2cccnc2)c(O)c2ccccc21,8.4*,x,1.8,0.14,15012*,1692,3172*
CCOC(=O)N1CCC(N2Cc3cccc(C(=O)NCc4ccccc4OC)c3C2=O)CC1,4.9*,x,x,x,7800,1720,2764
NC1=NC2(CCC(c3ccccc3)CC2)n2c(nc3ccccc32)N1 (configuration not stated),-0.34,-21,0.11,-0.2,x,x,x
Cc1c(/C(O)=C2/C(=O)C(=O)N(CCCN3CCOCC3)C2c2ccncc2)cnn1-c1ccccc1 (configuration not stated),-0.5,x,0.38,-0.31,x,x,x
Cc1c(CCC#N)c(N2CCCCC2)n2c(nc3ccccc32)c1C#N,3,x,1.6,-0.088,x,x,x
CCS(=O)(=O)n1nc(-c2ccc(C)cc2)nc1N,2.9,-31,2.1,0.24,x,x,x
CC1(C)Cc2ccccc2C(N)=C1C#N,-0.23,15,2.2,0.74,x,x,x
CCCCOc1cc(C)nc(NCc2ccccc2)n1,10*,20,0.99,-0.23,5728*,1592,2604
CCOc1ccccc1NC(=O)N1CCCC1C(=O)Nc1ccc(-n2cnnn2)c(C)c1 (configuration not stated),0.79,x,0.36,-0.16,x,x,x
Cc1cc(C)c(S(=O)(=O)N(C2=NCCS2)S(=O)(=O)c2c(C)cc(C)cc2C)c(C)c1,x,65,x,x,x,x,x
Cc1ccc2nc(N3CCC(C(=O)O)CC3)nc(-c3ccccc3)c2c1,6.5*,-13,1.7,-0.29,10876*,1380,3708*
CCC(C)(C)NC(=O)CN(C(=O)CNS(=O)(=O)c1ccc(C)cc1)c1ccc2c(c1)OCCO2,-0.061,x,2.6,1.4,x,x,x
SMILES,D1 allo mod,mHtt clearance,M1 ag,M1 antagonist,D1 mod confirm,D1 ag no DA,Isoprot counter
COC(=O)c1sc(N)c(C(=O)OC)c1COC(=O)C1CC(=O)N(Cc2ccco2)C1 (configuration not stated),0.062,29,0.92,-0.48,x,x,x
Cn1c(OCc2ccc3c(c2)OCO3)nc2c1c(=O)n(Cc1cccc(Cl)c1)c(=O)n2C,x,17,0.048,-0.51,x,x,x
CCOC(=O)c1ccc2c(c1)nc(COc1ccc(OC)cc1)n2CC,x,-4,x,x,x,x,x
Cc1cc(C)n(-c2nc3c(c(=O)[nH]c(=O)n3C)n2C)n1,1.8*,x,-0.19,0.58,5180,1016,2268
CC(C)C(NS(=O)(=O)c1ccc2c3c(cccc13)C(=O)N2)C(=O)O (configuration not stated),7*,-37,0.15,-0.076,5048,x,2324
COC(=O)c1[nH]c2cc(OC)ccc2c1N,-0.28,x,-0.62,-0.33,x,x,x
COc1ccc(CCNC(=O)C2CC(=O)N(c3ccccc3)C2)cc1OC (configuration not stated),2.9*,-6,-0.27,-0.045,5376,1464,2532
Cc1ccc(S(=O)(=O)NCCC(=O)NCc2ccccc2)cc1,0.25,x,-1,-0.42,x,x,x
Cc1cccc(C)c1NC(=O)NC1(C(=O)NCCCN2CCOCC2)CCCCC1,x,-21,x,x,x,x,x
Cc1ccc(C(=O)C(C(=O)/C=C/c2ccccc2)=C2SCCCS2)cc1,x,-55,x,x,x,x,x
CCN(CC)S(=O)(=O)c1ccc(NC(=O)CN(c2cccc(C)c2)S(C)(=O)=O)cc1,x,26,x,x,x,x,x
CCC(=O)Nc1cc(-c2nn(C)c(=O)c3ccccc23)ccc1OC,3.3,7,0.14,-0.29,x,x,x
c1ccc2c(N3CCCC3)nc(-c3ccncc3)nc2c1,9.2*,28,4.4,-0.79,18800*,1668,5336*
CC(C)NC(=O)CSc1nncn1-c1ccccc1,-0.62,x,-0.57,-0.00086,x,x,x
Cc1ccc(-c2cc(-c3ccc(F)cc3)nc(N)c2C#N)o1,15*,-4,x,x,26016*,2012,4452*
COc1cc(C2c3sc(=O)[nH]c3SC3C4CCC(C4)C23)ccc1O (configuration not stated),8.5*,x,-1.1,0.072,18840*,1528,4160*
Cc1[nH]c(=O)c(C(=O)/C=C/c2ccccc2F)c2c1CCCC2,x,-41,x,x,x,x,x
Cc1ccccc1OCCn1nc(C(=O)O)c2ccccc2c1=O,3.9*,x,-0.83,1.4,7632*,1464,3756*
COc1ccc2c(c1)[nH]c1c(=O)n(CCCn3ccnc3)cnc12,x,-20,x,x,x,x,x
Cc1cc(C)n(-c2nc3ccccc3c3nc(C)nn23)n1,9.6*,x,-0.58,0.84,13408*,x,3020*
CS(=O)(=O)N1CCC(C(=O)c2cccc(Cl)c2)CC1,-0.42,20,-0.0078,0.015,x,x,x

# Assay outcomes (PubChem)
